Only some compounds are listed: those with a hit (about 3.2% of all), similar ones and a draw of the others.
PLK1 PBD inh: PLK1 (human) polo-box domain binding inhibition. Plk1 PBD binding of FITC phosphopeptide, fluorescence polarization. Potency, µM, for inactives: max response, negative = inhibition, most hits filed as inhibitors. 2.8% of 360,000 active; also: potency is read from the fitted curve at half-maximal effect; series mostly up to about 57 µM; % is scaled to controls: 0 for no effect and ±100 for the full control effect; nearly all actives have a fitted effect of over 65% in size
VDR inh: blocks the human vitamin D receptor; P11473; Potency, µM, inactives show max response, negative = inhibition, usual class: inhibitors; 0.93% of 400,000 active; VDR-SRC2-3 peptide fluorescence polarization, 2 h; also: potency is read from the fitted curve at half-maximal effect; % is scaled to controls: 0 for no effect and ±100 for the full control effect
Target sequence (P11473 whole entry, looked up): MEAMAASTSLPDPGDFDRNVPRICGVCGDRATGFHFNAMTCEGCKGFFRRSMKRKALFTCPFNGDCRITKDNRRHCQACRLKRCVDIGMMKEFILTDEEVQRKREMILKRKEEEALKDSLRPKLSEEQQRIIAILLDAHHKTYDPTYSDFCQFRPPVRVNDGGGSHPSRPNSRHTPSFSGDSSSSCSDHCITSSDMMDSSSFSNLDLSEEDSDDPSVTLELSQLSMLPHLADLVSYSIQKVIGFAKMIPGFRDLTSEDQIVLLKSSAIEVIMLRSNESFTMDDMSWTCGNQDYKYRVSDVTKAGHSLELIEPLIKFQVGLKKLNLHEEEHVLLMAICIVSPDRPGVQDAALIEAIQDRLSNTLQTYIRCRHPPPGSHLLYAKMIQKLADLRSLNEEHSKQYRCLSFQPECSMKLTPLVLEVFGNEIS
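Inhibition of the VDR/SRC2-3 peptide interaction is quantified by fluorescence polarization. Compounds (23 nl, pintool) incubate with the reagents for 2 hours at ambient room temperature.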
Coupling enz: coupling enzyme interference in Giardia aldolase counter-screen; coupling enzyme system counterscreen, AmpLite Red fluorescence; activity change, negative = inhibition, % at 58.2 µM, hits read low; 0.67% of 290,000 active; AID 2472; in the data active = activity change below about -30%; also: % is scaled to controls: 0 for no effect and ±100 for the full control effect
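Final compound at 57.5 uM, incubated 10 min at RT with coupling enzyme reagent (glyceraldehyde-3-phosphate), then 20 min with substrate and AmpLite Red detection. Fluorescence read at 525/598 nm; tests interference with the coupling assay, not aldolase inhibition.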
USP1-UAF1 inh: inhibitors of human USP1/UAF1 deubiquitinase; O94782; recombinant USP1/UAF1, Ub-Rhodamine cleavage fluorescence; Potency, µM (doses to about 57.1 µM), for the others: top-dose activity change, negative = inhibition, actives largely listed as inhibitors; 0.23% of 390,000 active; also: potency is read from the fitted curve at half-maximal effect; % is scaled to controls: 0 for no effect and ±100 for the full control effect; nearly all actives have a fitted effect of over 60% in size
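Step one: compound is pinned into 1nM USP1/UAF1 in HEPES pH 7.8 buffer with TCEP. Step two: 15 min room-temperature incubation. Step three: Ub-Rho (150nM final) starts cleavage, tracked by fluorescence over six one-minute reads.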
USP2a inh: blocks human ubiquitin-specific protease USP2a. O75604. USP2 core, Ub-CHOP2 coupled fluorogenic reporter, 485/531. Potency, µM (highest dose often 38.3 µM), for the others: top-dose activity change, negative = inhibition, actives largely listed as inhibitors. 0.01% of 330,000 active;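 also: potency is read from the fitted curve at half-maximal effect; plate controls were DMSO wells for no effect and full inhibition by NEM control for full effect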
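USP2 core (10nM final) preincubated 30min RT with compound in 20mM Tris-HCl pH 8.0, 2mM CaCl2, 2mM beta-mercaptoethanol, 0.05% CHAPS; 25nM Ub-CHOP2 plus 25nM reporter substrate added, fluorescence (Ex485/Em531) read after 60min.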
GALK inh: inhibitors of human galactokinase | P51570 | Purified GALK, Kinase-Glo residual ATP luminescence | Potency, µM (doses to about 57.5 µM), without a hit: at the top dose activity change, negative = inhibition, actives largely listed as inhibitors | 0.007% of 270,000 active | AID 1868; also: potency is read from the fitted curve at half-maximal effect; % is scaled to controls: 0 for no effect and ±100 for the full control effect
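Luminescence from leftover ATP (Ultra-Glo luciferase/luciferin) served as read-out after a 1 h room-temperature reaction of 5 nM GALK with 35 uM ATP and 100 uM galactose.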
USP1-UAF1 confirm: blocks human USP1/UAF1 cleavage of Ub-Rhodamine; AID 540327; 50% of 50 active; Potency, µM (series often up to 56.8 µM), inactives show at the top dose activity change, negative = inhibition, usual class: inhibitors; shares compounds with VDR inh; Ub-Rhodamine cleavage, fluorescence kinetic read
VDR confirm: inhibits human vitamin D receptor, primary hit validation; shares compounds with VDR inh; VDR-coactivator inhibition assay, qHTS confirmation; Potency, µM, usual class: inhibitors; 89% of 840 active; AID 602199; also: potency is read from the fitted curve at half-maximal effect
VDR FP fluor: confirmation of human VDR-coactivator binding inhibitors, fluorescein label; shares compounds with VDR inh; VDR-coactivator binding, fluorescein fluorescence polarization; Potency, µM (top dose mostly 57.1 µM), without a hit: at the top dose activity change, negative = inhibition, actives largely listed as inhibitors; 48% of 840 active; AID 602200; also: potency is read from the fitted curve at half-maximal effect
VDR bla reporter: confirmation of human vitamin D receptor inhibitors in reporter cells. AID 602202. Potency, µM (series often up to 46.1 µM), for the others: at the top dose activity change, negative = inhibition, usual class: inhibitors. VDR beta-lactamase reporter cells, FRET ratio; cells co-treated with VDR agonist LG190178. 23% of 840 active. shares compounds with VDR inh; also: potency is read from the fitted curve at half-maximal effect; % is scaled to controls: 0 for no effect and ±100 for the full control effect
VDR cytotox: cytotoxic in counter-screen for VDR inhibitors; shares compounds with VDR inh; cytotoxicity counter-screen, cell viability, qHTS; Potency, µM (highest dose often 48.3 µM), for the others: at the top dose activity change, negative = cytotoxicity, usual class: cytotoxic; 18% of 840 active; AID 602204;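 also: potency is read from the fitted curve at half-maximal effect; plate controls were DMSO for no effect and high-concentration cycloheximide for full effect; nearly all actives have a fitted effect of over 75% in size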
* hit, by the source's call; ? = inconclusive; / = no result shown; ! = a repeat was not active. Unless noted, calls follow the shape of the dose curve; as a rule, active = well fitted curve in the direction sought with a large enough effect; inconclusive = small, poorly fitted or top-dose-only effect, or another doubt; inactive = no such curve, though single readings can be large; an effect the other way counts as inactive or inconclusive.

SMILES | PLK1 PBD inh | VDR inh | Coupling enz | USP1-UAF1 inh | USP2a inh | GALK inh | VDR confirm | VDR FP fluor | VDR bla reporter | VDR cytotox | others
COc1ccc(C(=O)n2nnc3ccccc32)cc1OC | 9.5µM* | 50µM* | 0 | -5% | 1% | / | ? | ? | 33% | 1%
CCN(CC)c1ccc(C=Nc2ccc(N(C)C)cc2)c(O)c1 | 67% | ? | -27 | ? | 4% | -1% | 4* | 303% | -28% | -9%
O=C1c2cccnc2-c2ncccc21 | -2% | 5% | -1 | -23% | 1% | 6% | / | / | / | /
CCc1nnc(NC(=O)c2nc(S(=O)(=O)Cc3ccccc3)ncc2Cl)s1 | -16% | 22µM* | / | -13% | 1% | 3% | 7.5* | 8.9µM* | 13µM* | 18µM*
CC(=O)N(C1=C(Cl)C(=O)c2ccccc2C1=O)C1CCCCC1 | 3.8µM* | 14µM* | -88* | ? | 0% | 3% | 12* | 14µM* | 5.8µM* | ?
O=C(c1ccc2c(c1)OCO2)n1nnc2ccccc21 | / | / | 0 | / | 1% | 0% | / | / | / | /
COc1ccc(Cl)cc1C(Nc1cccnc1)c1ccc2cccnc2c1O (stereo unspecified) | 4.2µM* | 20µM* | -6 | -25% | -11% | -1% | 21* | ? | -30% | -19%
C=CCn1c(O)c(C2=c3ccccc3=NC2=O)c2ccccc21 | 17µM* | 20µM* | 1 | -21% | -2% | -6% | 17* | ? | ? | ?
CCOC(=O)c1c(NC(=O)c2ccco2)n(C2CCCCC2)c2nc3ccccc3nc12 | -23% | ? | -15 | 16µM* | 0% | 3% | 3.2* | ? | -20% | -7%
Cc1cc2c(cc1Cl)N(C(=O)Nc1ccc(Oc3cccnc3C)nc1)CC2 | / | -5% | / | / | / | / | / | / | / | / | USP1-UAF1 confirm=?
CCC(=O)Nc1cccc(C(=O)/C=C/c2cc(Br)ccc2OC)c1 | -11% | ? | 0 | -19% | 1% | -5% | 8.9* | 14µM* | 4.6µM* | ?
O=C(CCS(=O)(=O)c1nc(-c2ccc3c(c2)OCO3)cc(C(F)(F)F)n1)Nc1ccc(F)cc1F | / | 40µM* | / | ? | / | / | 11* | 14µM* | ? | 2%
CC(S(=O)(=O)c1ccccc1)S(=O)(=O)c1ccccc1 | -9% | / | / | -25% | / | / | / | / | / | /
COc1ccc(N2C(=O)C3CC(C)=C(C)CC3C2=O)c(OC)c1 (stereo unspecified) | 0% | -2% | 3 | 0% | 3% | 3% | / | / | / | /
Cc1ccc(O)c(NC(=O)CCS(=O)(=O)c2nc(-c3cccs3)cc(C(F)(F)F)n2)c1 | / | 20µM* | / | ? | / | / | 4.5* | 7.9µM* | ? | ?
Cc1ccc(C(=O)Oc2oc(-c3ccco3)nc2C=Nc2ccc(Cl)cc2)cc1 | 4.7µM* | 50µM* | -3 | -8% | 3% | -5% | 11* | ? | -4% | 1%
NC(=O)COc1ccc(C(=O)/C=C2/C(=O)Nc3ccccc32)cc1 | ? | ? | -2 | -30% | 2% | -2% | ? | ? | 24% | 19%
Cc1ccnc(SCC(=O)c2cccc([N+](=O)[O-])c2)n1 | -6% | -19% | 0 | -23% | 5% | 0% | / | / | / | /
Nc1ccn([C@@H]2O[C@H](CNCc3ccc(-c4cc(C(F)(F)F)ccc4Cl)o3)[C@@H](O)[C@H]2O)c(=O)n1 | -7% | / | / | ? | / | / | / | / | / | /
CNc1ccc(/C=C2\COc3ccccc3C2=O)cc1[N+](=O)[O-] | -5% | -9% | 5 | -12% | 1% | -7% | / | / | / | /
O=[N+]([O-])c1ccc(/C=C2\CCC(C3=CCCC3)=C2N2CCOCC2)cc1 | -19% | ? | 4 | -10% | -2% | 2% | ? | ? | ? | -2%
CCOc1ccc(NC(=O)c2ccc(NC(=O)c3ccc(CN4CCOCC4)cc3)cc2)cc1 | -16% | 1% | 2 | 2% | 13% | -4% | / | / | / | /
O=C(CSc1ccccc1)Nc1nnc(COc2ccc(Cl)cc2)s1 | 2.7µM* | 40µM* | 2 | -6% | 3% | / | 3* | ? | 18% | 24%
CCn1c(-c2ccccc2)c[nH]c1=S | -3% | -16% | -3 | -14% | 0% | 0% | / | / | / | /
CN(C)S(=O)(=O)c1cc(NC(=O)COC(=O)/C=C/c2ccco2)ccc1Cl | -27% | ? | 2 | 0% | 0% | 6% | / | / | / | /
SMILES | PLK1 PBD inh | VDR inh | Coupling enz | USP1-UAF1 inh | USP2a inh | GALK inh | VDR confirm | VDR FP fluor | VDR bla reporter | VDR cytotox | others
O=C(Cn1c(S(=O)(=O)Cc2ccccc2)nc2ccccc21)N1CCCCC1 | -2% | -20% | -2 | -17% | 2% | 3% | / | / | / | /
CCOC(=O)N1CCC2CC1c1cc(Cl)ccc12 (stereo unspecified) | 0% | -8% | / | -32% | / | / | / | / | / | /
CCCCCC(=O)Nc1cc(S(=O)(=O)N2CCCCC2)ccc1N1CCCCC1 | 0% | ? | / | -22% | / | / | / | / | / | /
O=S(=O)(Nc1cccc2ccccc12)c1ccccc1F | -3% | -11% | -15 | -14% | 0% | -1% | / | / | / | /
CC(C)C(=O)Nc1ccc(NC(=O)c2ccc3c(c2)OCO3)cc1 | 0% | -19% | 0 | -21% | 0% | -1% | / | / | / | /
Cc1nc2sccn2c(=O)c1CCN1CCC(=C(c2ccc(F)cc2)c2ccc(F)cc2)CC1 | -6% | 79µM*! | -8 | -29% | -9% | -1% | / | / | / | / | USP1-UAF1 confirm=?
CCOC(=O)N1CCN(c2c(N3CCN(c4cccc(C)c4C)CC3)c(=O)c2=O)CC1 | -4% | -10% | 2 | -25% | 3% | 0% | / | / | / | /

Screening data from PubChem BioAssay.
